MmCpn inh: Inhibitors of TCP-1 ring complex (TRiC) of Methanococcus maripaludis (MmCpn): qHTS; Chaperonin Mm-Cpn (Methanococcus maripaludis); purified Mm-Cpn ATPase, ADP Transcreener TR-FRET; Potency, µM (titrated, usually from 76.9 µM), inactives show at the top dose activity, negative = inhibition, usual class: inhibitors; actives 0.031% (n = 330,000); AID 504842, 2011; active means well fitted inhibition curve with a large enough effect; inconclusive means small, poorly fitted or top-dose-only effect; further: potency means the concentration at half of the fitted maximal effect; on the % scale 0 is the no-effect control and ±100 the full control effect; nearly all actives have a fitted effect of over 80% in size
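TR-FRET (320 nm excitation; 590 and 665 nm emission) reports ADP made from 10 uM ATP by 25 nM enzyme; compounds were preincubated 10 min, reaction run 30 min, both at 37°C.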
Rango complex inh: qHTS Assay for Inhibitors of Rango (Ran-regulated importin-beta cargo) - Importin beta complex formation | actives 0.031% (n = 340,000) | Rango CFP/YFP FRET sensor + importin beta, 45 min | Importin subunit beta-1 (Homo sapiens), Q14974 | AID 540263, 2011 | Potency, µM (highest dose often 92.2 µM), without a hit: top-dose inhibition of complex formation;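 further: potency means the concentration at half of the fitted maximal effect; 0% = DMSO wells and 100% = buffer wells lacking importin beta; nearly all actives have a fitted effect of over 15% in size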
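Inhibition scored from the CFP 486 nm/YFP 530 nm FRET ratio 45 min after adding 0.125 microM importin beta to 50 nM Rango biosensor preincubated 5 min with compound (room temperature, PBS with DTT, Tween-20, BSA). No-importin wells as positive control.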
D3 ag: qHTS of D3 Dopamine Receptor Agonist: qHTS | D3R DiscoveRx beta-arrestin cells, luminescence, 90 min | max activation, % | actives 0.58% (n = 410,000); in the data active means max activation above about 30%; further: 0% is about no effect
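Agonist-mode cell screen: cells plated at 1500/well and incubated overnight at 37 °C, then exposed to library compounds for 90 min at 37 °C. Detection reagent was added for 30–60 min at room temperature, and luminescence was read.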
Rango dissoc inh: qHTS Assay for Inhibitors of RanGTP induced Rango (Ran-regulated importin-beta cargo) - Importin beta complex dissociation. Biochemical FRET Rango-importin beta, RanGTP-induced dissociation. Potency, µM (titrated, usually from 46.1 µM), for the others: at the highest dose activity change, negative = inhibition. actives 0.071% (n = 340,000). AID 540253, 2011; further: potency means the concentration at half of the fitted maximal effect; % of control where 0% means no effect; nearly all actives have a fitted effect of over 45% in size
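Recombinant Rango FRET biosensor (EYFP–snurportin 1 IBB–cerulean CFP10) at 0.1 uM premixed with 0.25 uM importin beta in PBS, 1 mM DTT, 0.02% Tween-20, 0.1% BSA. Compound added 5 min; RanGTP-RCC1 (0.6 uM Ran, 2 mM GTP, 0.2 uM RCC1) then triggers release, read at 45 min.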
D3 antag: qHTS of D3 Dopamine Receptor Antagonist: qHTS | max response, negative = inhibition, % | D(3) dopamine receptor (Homo sapiens), P35462 | D3R cells, DiscoveRx beta-arrestin luminescence, antagonist mode; stronger effect = lower value | actives 2.5% (n = 360,000); in the data active means max response below about -50%; inconclusive means no clear call, values can overlap the other calls; further: on the % scale 0 is the no-effect control and ±100 the full control effect
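Cells plated overnight at 1500 cells/well, then exposed to library compounds with dopamine controls for 90 minutes at 37 degrees C. DiscoveRx reagent added for 30–60 minutes at room temperature; luminescence read, quantitative HTS format.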
PTAP TSG101 blk: qHTS Assay for Iinhibitors of HIV-1 Budding by Blocking the Interaction of PTAP/TSG101. Tumor susceptibility gene 101 protein (Homo sapiens), Q99816. Fluorescence polarization, FITC-PTAP peptide / Tsg101 binding. Potency, µM (highest dose often 115 µM), inactives show at the top dose activity change, negative = inhibition, actives largely listed as inhibitors. 340,000 tested, under 10 active. AID 493005, 2010; active means well fitted inhibition curve with a large enough effect in the main read-out, with a control signal flat, not every such curve was filed as active; inconclusive means small, poorly fitted or top-dose-only effect, or effect the other way, or a change in a side signal; inactive means no such curve, though single readings can be large or run the other way; further: potency means the concentration at half of the fitted maximal effect; % of control where 0% means no effect
Target sequence (Q99816 whole entry, looked up): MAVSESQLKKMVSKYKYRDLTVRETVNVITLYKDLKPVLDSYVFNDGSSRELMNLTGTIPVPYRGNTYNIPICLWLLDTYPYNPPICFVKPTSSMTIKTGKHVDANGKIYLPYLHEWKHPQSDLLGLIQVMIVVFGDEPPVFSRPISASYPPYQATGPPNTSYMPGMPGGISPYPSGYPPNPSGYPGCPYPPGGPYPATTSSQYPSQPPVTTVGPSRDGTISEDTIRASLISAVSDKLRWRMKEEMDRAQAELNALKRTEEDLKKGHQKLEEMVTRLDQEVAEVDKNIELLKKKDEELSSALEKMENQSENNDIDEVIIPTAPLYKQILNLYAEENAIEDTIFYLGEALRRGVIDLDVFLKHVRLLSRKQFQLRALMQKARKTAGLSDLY
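Fluorescence polarization binding of Tsg101 binding domain (10 uM final) to FITC-labeled PTAP peptide (50 nM final) in HEPES pH 7.5 buffer with NaCl, Tween 20, EDTA, TCEP. Compounds added before peptide; binding 20 min at RT.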
Numbers without * were called inactive. Only some compounds are listed: those with a hit (about 2.9% of all), similar ones and a draw of the others. Unless noted, the call rests on the fitted dose curve.

Screening COc1cccc(-n2c(-c3ccco3)nc3c(cnn3-c3ccccc3C)c2=O)c1 returned D3 ag -14.
Screening CCNC(=O)NCc1cccc(Cl)c1 returned D3 ag 2.
O=C(Nc1ccccc1Cl)c1c(F)c(F)c(F)c(F)c1F was read as Rango complex inh -2%, D3 ag -5, Rango dissoc inh 0%, D3 antag -62* and PTAP TSG101 blk 0%.
`CCOc1ccc(N/C(SC)=C(/C#N)C(N)=O)cc1` gave MmCpn inh -1%, Rango complex inh 0%, D3 ag 1, Rango dissoc inh 20% and D3 antag -53*.
Cc1[nH]c2c(Cl)cccc2c(=O)c1CN1CCCC1 was read as MmCpn inh 0%, Rango complex inh -2%, D3 ag -33, Rango dissoc inh 1%, D3 antag -65* and PTAP TSG101 blk -17%.
`CO[C@@H]1[C@@H](O[C@@H]2O[C@H](C)[C@@H](O[C@H]3C[C@@](C)(O)[C@@H](OC(=O)CC(C)C)[C@H](C)O3)[C@H](N(C)C)[C@H]2O)[C@@H](CC=O)C[C@@H](C)[C@@H](O)/C=C/C=C/C[C@@H](C)OC(=O)C[C@H]1O` gave D3 ag 11.
`CC(=O)NCCNC(=O)C1Cc2c(-c3cccc(NC(C)=O)c3)ccnc2O1` (stereo not given) gave D3 ag 4 and D3 antag -29.
For NC(=O)CN1CCN(c2cccc(Cl)c2)CC1 the results were MmCpn inh 1%, Rango complex inh 4%, D3 ag 7, Rango dissoc inh 9%, D3 antag 1 and PTAP TSG101 blk -1%.
Screening CCN(CC)CCNC(=O)CCc1c(C)nc2c(c(C)nn2-c2ccc(C)cc2)c1C returned MmCpn inh -2%, Rango complex inh 1%, D3 ag -10, Rango dissoc inh -3%, D3 antag -50* and PTAP TSG101 blk -1%.
`Cn1c(Cl)c(/C=N/OC(=O)c2ccc(Cl)cc2)c2ccccc21` gave MmCpn inh 3%, Rango complex inh 8%, D3 ag -7, Rango dissoc inh -12%, D3 antag -69* and PTAP TSG101 blk -4%.
`FC(F)(F)c1nnc(-c2ccccc2)nc1Sc1ccc(Cl)cc1` gave MmCpn inh -2%, Rango complex inh 0%, D3 ag -9, Rango dissoc inh 15%, D3 antag -93* and PTAP TSG101 blk -7%.
For CCCCCc1cc(=O)oc2c(C(CCN3CCCC3)c3cc(OC)c(OC)c(OC)c3)c(OC)cc(OC)c12 (stereo not given) the results were MmCpn inh 2%, Rango complex inh 2%, D3 ag -44, Rango dissoc inh 8%, D3 antag -51* and PTAP TSG101 blk -2%.
`CCNc1ccc(Br)cc(C(=O)/C=C/c2c(Cl)cccc2Cl)c1=O` gave MmCpn inh 1%, Rango complex inh 2%, D3 ag -4, Rango dissoc inh -23%, D3 antag -66* and PTAP TSG101 blk -3%.
`COc1cccc(NC(=O)C(=O)NCC(c2ccc3c(c2)OCO3)N2CCOCC2)c1` (stereo not given) gave D3 ag -10.
Screening O=C(Nc1ccc(F)c(Cl)c1)C1Cc2ccccc2CN1S(=O)(=O)c1ccc(F)cc1 (stereo not given) returned D3 ag -10.
CCn1c(-c2ccc(-c3ccccc3)cc2)c[nH]c1=S was read as MmCpn inh -15%, Rango complex inh -4%, D3 ag -3, Rango dissoc inh -2%, D3 antag -12 and PTAP TSG101 blk -2%.
For COc1ccccc1N1CCN(C2CCCN(C(=O)c3ccccn3)C2)CC1 (stereo not given) the results were MmCpn inh 1%, Rango complex inh 2%, D3 ag -10, Rango dissoc inh -2%, D3 antag -6 and PTAP TSG101 blk -3%.
C=CCNc1nc(NCC)nc(N2CCOCC2)n1 was read as MmCpn inh 1%, Rango complex inh -1%, D3 ag 12, Rango dissoc inh 4%, D3 antag 0 and PTAP TSG101 blk -6%.
`Cn1c(-c2ccccc2)cc2onc(-c3ccccc3)c2c1=O` gave MmCpn inh 2%, Rango complex inh -2%, D3 ag 0, Rango dissoc inh 2%, D3 antag -69* and PTAP TSG101 blk -2%.
For Cc1ccc(NC(=O)COC(=O)C2CC3C=CC2C3)cc1S(=O)(=O)N1CCCCC1 (stereo not given) the results were MmCpn inh 3%, Rango complex inh -4%, D3 ag 47*, Rango dissoc inh 3%, D3 antag 1 and PTAP TSG101 blk -2%.
`CCOC(=O)c1ccc(NS(=O)(=O)c2cn(C)c(C)n2)cc1` gave D3 ag -7.
For CCS(=O)(=O)c1ccc2oc(SCC(=O)NCCc3ccc(F)cc3)nc2c1 the results were MmCpn inh -1%, Rango complex inh -1%, D3 ag -2, Rango dissoc inh 13%, D3 antag 2 and PTAP TSG101 blk 1%.
Screening Cc1cccc(N2CCN(C(=O)CSc3nc4ccccc4nc3N3CC(C)OC(C)C3)CC2)c1C (stereo not given) returned MmCpn inh 0%, Rango complex inh -3%, D3 ag 76*, Rango dissoc inh 1%, D3 antag 39 and PTAP TSG101 blk -3%.
CCOC(=O)c1ccc(NC(=O)c2cnc3c(-c4ccc(F)cc4)c(C)nn3c2C)cc1 was read as D3 ag -4.
`CC(Sc1ncc(S(=O)(=O)c2ccc(C(C)C)cc2)c(N)n1)C(=O)Nc1ccccc1` (stereo not given) gave D3 ag 7.
`Cc1ccccc1C(=O)Nc1nnc(S(=O)(=O)N2CCc3ccccc32)s1` gave D3 ag -2.
Screening Cc1ccc2[nH]c(-c3ccccc3)c(CN3CCCC3)c(=O)c2c1 returned MmCpn inh 0%, Rango complex inh -2%, D3 ag 0, Rango dissoc inh -13%, D3 antag 16 and PTAP TSG101 blk 0%.
